In article PMC7862700, “An all-to-all approach to the identification of sequence-specific readers for epigenetic DNA modifications on cytosine”:

How the values were obtained:
Test in all cases: DAPPL (digital affinity profiling via proximity ligation, sequencing); 10 mM Tris-HCl pH 7.5, 50 mM NaCl, 1 mM DTT, 4% glycerol, room temperature, 30 min; GST-TFs on glutathione beads, 16-mer random dsDNA library, 0.1% formaldehyde crosslink after washing; high values mean tight binding
Conditions in all cases: protein: recombinant; tags: N-terminal GST; dsDNA, one strand shown
FLI1 = biological target: T1, FLI1 (Homo sapiens, UniProt Q01543 1-452)
T1 sequence: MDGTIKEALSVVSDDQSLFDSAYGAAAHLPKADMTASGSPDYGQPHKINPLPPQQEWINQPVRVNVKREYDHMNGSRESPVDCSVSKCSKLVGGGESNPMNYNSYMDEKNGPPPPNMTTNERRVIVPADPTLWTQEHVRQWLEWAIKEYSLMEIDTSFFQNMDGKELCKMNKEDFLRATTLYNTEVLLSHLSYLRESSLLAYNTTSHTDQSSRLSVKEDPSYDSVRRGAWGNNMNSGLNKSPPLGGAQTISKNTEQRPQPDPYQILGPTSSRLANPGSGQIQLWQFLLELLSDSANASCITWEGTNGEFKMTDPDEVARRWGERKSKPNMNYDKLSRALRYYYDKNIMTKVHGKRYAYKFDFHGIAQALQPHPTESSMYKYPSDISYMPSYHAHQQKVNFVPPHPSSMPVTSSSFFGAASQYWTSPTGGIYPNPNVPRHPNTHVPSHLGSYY
Summary of the method: (§1)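 Binding signal is defined as a hexamer's read frequency for one factor over its frequency for the tag-only sample. To obtain reads, GST-fused human transcription factors were expressed in yeast, captured on glutathione beads, barcoded with DNA and pooled with that sample. Pools met 200 nmole of a 16-mer random double-stranded DNA library in Tris/NaCl/DTT/glycerol buffer for 30 min at room temperature before washing, 0.1% formaldehyde crosslinking, proximity ligation (BsaI/T4 ligase, 1 h, 37 °C), PCR and Illumina NextSeq500 sequencing.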

ELK1 = biological target: T2, ELK1 (Homo sapiens, UniProt P19419 1-428)
T2 sequence: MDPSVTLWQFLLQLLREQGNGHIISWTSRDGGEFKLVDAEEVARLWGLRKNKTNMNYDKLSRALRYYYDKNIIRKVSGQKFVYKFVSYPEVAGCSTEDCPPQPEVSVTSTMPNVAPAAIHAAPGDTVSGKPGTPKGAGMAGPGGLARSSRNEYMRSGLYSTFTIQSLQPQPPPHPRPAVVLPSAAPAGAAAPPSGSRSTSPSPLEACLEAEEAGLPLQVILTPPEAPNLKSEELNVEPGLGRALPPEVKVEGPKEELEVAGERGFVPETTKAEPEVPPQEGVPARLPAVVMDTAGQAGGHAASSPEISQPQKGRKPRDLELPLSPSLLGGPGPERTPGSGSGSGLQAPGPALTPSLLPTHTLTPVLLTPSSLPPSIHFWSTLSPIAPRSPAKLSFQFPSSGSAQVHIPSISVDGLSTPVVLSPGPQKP
Summary of the method: as §1

GABPA = biological target: T3, GABPA (Homo sapiens, UniProt Q06546 1-454)
T3 sequence: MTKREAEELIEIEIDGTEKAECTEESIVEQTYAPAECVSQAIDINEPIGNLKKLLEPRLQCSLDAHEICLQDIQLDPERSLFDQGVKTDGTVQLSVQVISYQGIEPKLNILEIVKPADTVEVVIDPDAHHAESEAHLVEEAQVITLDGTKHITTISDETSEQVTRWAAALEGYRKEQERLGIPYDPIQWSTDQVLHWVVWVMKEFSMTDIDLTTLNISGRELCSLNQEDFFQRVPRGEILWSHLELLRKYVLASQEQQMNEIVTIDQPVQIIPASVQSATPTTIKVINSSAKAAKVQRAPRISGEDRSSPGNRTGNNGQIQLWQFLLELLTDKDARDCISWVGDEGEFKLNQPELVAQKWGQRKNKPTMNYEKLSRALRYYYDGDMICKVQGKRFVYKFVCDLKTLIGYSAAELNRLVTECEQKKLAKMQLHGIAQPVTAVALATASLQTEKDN
Summary of the method: as §1

ERG = biological target: T4, ERG (Homo sapiens, UniProt P11308 1-479)
T4 sequence: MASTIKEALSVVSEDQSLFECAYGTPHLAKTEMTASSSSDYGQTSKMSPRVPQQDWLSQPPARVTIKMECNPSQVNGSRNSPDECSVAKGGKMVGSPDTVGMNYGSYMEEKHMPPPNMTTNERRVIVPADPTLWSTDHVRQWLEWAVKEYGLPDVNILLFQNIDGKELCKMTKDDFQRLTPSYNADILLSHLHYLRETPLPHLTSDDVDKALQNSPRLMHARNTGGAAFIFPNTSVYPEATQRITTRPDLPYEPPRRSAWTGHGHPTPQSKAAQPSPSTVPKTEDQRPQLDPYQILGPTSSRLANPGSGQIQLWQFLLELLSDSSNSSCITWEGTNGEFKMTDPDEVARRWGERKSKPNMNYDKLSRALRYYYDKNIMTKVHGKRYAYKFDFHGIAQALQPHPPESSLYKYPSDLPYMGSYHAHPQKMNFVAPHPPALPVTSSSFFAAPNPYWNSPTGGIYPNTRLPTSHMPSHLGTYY
Summary of the method: as §1

ELF1 = ELF1 (Homo sapiens, UniProt P32519 1-619)
Summary of the method: as §1

EHF = biological target: T5, EHF (Homo sapiens, UniProt Q9NZC4 1-300)
T5 sequence: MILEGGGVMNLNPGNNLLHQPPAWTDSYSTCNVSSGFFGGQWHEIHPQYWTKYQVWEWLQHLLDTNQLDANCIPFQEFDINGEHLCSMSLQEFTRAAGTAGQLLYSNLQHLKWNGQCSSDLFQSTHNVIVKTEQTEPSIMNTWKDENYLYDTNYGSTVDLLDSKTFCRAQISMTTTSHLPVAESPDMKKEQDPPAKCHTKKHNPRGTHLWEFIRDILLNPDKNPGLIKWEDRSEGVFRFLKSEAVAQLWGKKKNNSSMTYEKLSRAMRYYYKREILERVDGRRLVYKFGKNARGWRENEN
Summary of the method: as §1

SPI1 = SPI1 (Homo sapiens, UniProt P17947 1-270)
Summary of the method: as §1

SPIB = SPIB (Homo sapiens, UniProt Q01892 1-262)
Summary of the method: as §1

ELK3 = biological target: T6, ELK3 (Homo sapiens, UniProt P41970 1-407)
T6 sequence: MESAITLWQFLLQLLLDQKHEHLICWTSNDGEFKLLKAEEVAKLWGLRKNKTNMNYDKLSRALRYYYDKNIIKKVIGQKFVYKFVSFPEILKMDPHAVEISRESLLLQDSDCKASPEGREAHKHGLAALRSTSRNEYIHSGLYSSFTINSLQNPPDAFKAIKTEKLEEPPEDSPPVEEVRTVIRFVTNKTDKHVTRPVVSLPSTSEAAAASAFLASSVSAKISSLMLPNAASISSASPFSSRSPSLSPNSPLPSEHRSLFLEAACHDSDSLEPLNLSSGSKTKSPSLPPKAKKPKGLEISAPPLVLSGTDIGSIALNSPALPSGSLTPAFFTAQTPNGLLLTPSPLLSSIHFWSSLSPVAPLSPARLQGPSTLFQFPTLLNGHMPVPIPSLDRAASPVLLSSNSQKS
Summary of the method: as §1

ELF1, sequence (P32519 whole entry): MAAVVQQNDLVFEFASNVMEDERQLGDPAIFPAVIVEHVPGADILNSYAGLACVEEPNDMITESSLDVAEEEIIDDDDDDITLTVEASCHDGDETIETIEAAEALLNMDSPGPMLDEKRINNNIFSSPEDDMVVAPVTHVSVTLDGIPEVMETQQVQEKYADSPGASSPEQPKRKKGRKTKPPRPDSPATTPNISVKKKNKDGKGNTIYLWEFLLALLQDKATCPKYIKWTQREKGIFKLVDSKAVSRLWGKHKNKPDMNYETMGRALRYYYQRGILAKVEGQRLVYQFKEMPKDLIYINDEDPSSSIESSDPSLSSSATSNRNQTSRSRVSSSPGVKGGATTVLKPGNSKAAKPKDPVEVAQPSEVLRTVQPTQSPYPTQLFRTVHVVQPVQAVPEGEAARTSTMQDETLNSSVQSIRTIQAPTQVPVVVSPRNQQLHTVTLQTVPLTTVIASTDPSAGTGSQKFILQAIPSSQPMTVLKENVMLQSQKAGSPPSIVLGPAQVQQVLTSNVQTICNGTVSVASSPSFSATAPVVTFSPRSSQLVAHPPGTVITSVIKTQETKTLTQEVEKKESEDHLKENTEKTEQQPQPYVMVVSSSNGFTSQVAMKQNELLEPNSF
SPIB, sequence (Q01892 whole entry): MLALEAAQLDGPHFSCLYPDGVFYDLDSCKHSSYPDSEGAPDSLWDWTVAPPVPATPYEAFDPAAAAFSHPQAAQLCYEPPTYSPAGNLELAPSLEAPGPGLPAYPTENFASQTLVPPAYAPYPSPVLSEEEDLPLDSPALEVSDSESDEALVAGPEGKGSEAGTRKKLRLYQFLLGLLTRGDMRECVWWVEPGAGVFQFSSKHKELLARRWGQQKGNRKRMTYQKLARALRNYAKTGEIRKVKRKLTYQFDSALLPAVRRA

Question: Which results are given for ATCACC?
Answer: binding signal (FLI1): 1.17 fold enrichment (6-mer frequency, TF over GST control); binding signal (ELK1): 1.18 fold enrichment (6-mer frequency, TF over GST control); binding signal (GABPA): 1.13 fold enrichment (6-mer frequency, TF over GST control); binding signal (ERG): 1.14 fold enrichment (6-mer frequency, TF over GST control); binding signal (ELF1): 1.19 fold enrichment (6-mer frequency, TF over GST control); binding signal (EHF): 1.1 fold enrichment (6-mer frequency, TF over GST control); binding signal (SPI1): 1.11 fold enrichment (6-mer frequency, TF over GST control); binding signal (SPIB): 1.03 fold enrichment (6-mer frequency, TF over GST control); binding signal (ELK3): 1.27 fold enrichment (6-mer frequency, TF over GST control)
